The antibiotic and cytotoxicity screens of Wong et al. (2023)
About 1,500 (3.8%) of roughly 39,000 compounds were called active. The sample holds actives, similar compounds and a random draw of the others, so the mix is not that of the screen.

tested on: HSkMC (human skeletal muscle cells); assay: cytotoxicity call (relative viability < 0.9); conditions: 10 µM

Structure (SMILES) | cytotoxicity call
CC(=CCn1c[n+](C)c2c(N)ncnc21)CCC1(C)C(C)CCC2(C)C(C)=CCCC21.[Cl-] (stereo unspecified) | inactive
O=C(O)CC[C@@H](CP(=O)(O)O)C(=O)O | inactive
CCC1CN2CCc3cc(OC)c(OC)cc3C2CC1CC1NCCc2cc(OC)c(OC)cc21.Cl.Cl (stereo unspecified) | inactive
Nc1ccc(-c2ccc(N)cc2)cc1 | inactive
CCCCCCCCCCCCCCCC[n+]1ccccc1 | active
O=C1C=C2C=CC3CC2(O1)C1CCCCN31 (stereo unspecified) | inactive
COc1cccc(N=[N+]=[N-])c1 | inactive
COC(=O)[C@@]1(Cc2ccccc2N=[N+]=[N-])N=C(c2ccc(OCCCO)cc2)O[C@H]1c1ccccc1N=[N+]=[N-] | active
Cc1cc(N2CCN(C)CC2)ncn1 | inactive
O=C1C=C2C(=CCO[C@@H]2O)O1 | inactive
NCc1cc(=O)[nH]o1 | inactive
C#CC1(O)CCC2C3CCC4=CC(=O)CCC4(C)C3CCC21C (stereo unspecified) | inactive
Cl.OC1CCCCC1N1CCC(c2ccccc2)CC1 (stereo unspecified) | inactive
Cc1cccc(N2CCNCC2)n1 | inactive
C=C(C)[C@H]1O[C@H]2CC[C@@]3(C)[C@@](O)(CC[C@H]4[C@@H]5OC(C)(C)[C@H]6C[C@@H]7C(=C)Cc8c(Cl)cc9[nH]c(c5c9c8[C@@]76O)[C@@]43C)[C@]23O[C@@H]3[C@H]1O | inactive
CCNC(=O)[C@H]1O[C@H](n2cnc3c(N)ncnc32)[C@@H](O)[C@@H]1O | inactive
Cc1scc(CCN)c1C | inactive
CC1=C[C@H]2O[C@@H]3[C@H](O)[C@@H](O[C@H]4O[C@H](CO)[C@@H](O)[C@H](O)[C@H]4O)[C@](C)([C@@]2(CO)CC1)[C@]31CO1 | active

Structure (SMILES) | cytotoxicity call
CC1=C2C(=COC(C)C2C)C(O)=C(C(=O)O)C1=O (stereo unspecified) | inactive
COc1ccc(OC(=O)N(C)C[C@H]2OCc3ccccc3-c3c(n(C)c4ccccc34)C(=O)N([C@H](C)CO)C[C@@H]2C)cc1 | inactive
Cc1ccc(OC(=O)N(C)C[C@@H]2OCc3ccccc3-c3c(n(C)c4ccccc34)C(=O)N([C@@H](C)CO)C[C@H]2C)cc1 | inactive
C=CCC1(C(C)CCC)C(=O)N=C([S-])NC1=O.[Na+] (stereo unspecified) | inactive
Cc1ccc2[nH]cc(C[C@@H](C)N)c2c1 | inactive
CCCCCCCCCCCCCCCC[N+](C)(C)C.[Br-] | active
Cc1ccc(OC(=O)N(C)C[C@H]2OCc3ccccc3-c3c(n(C)c4ccccc34)C(=O)N([C@H](C)CO)C[C@@H]2C)cc1 | active
CC(=O)OC1C2CCC3C(C)(O)C4CC(O)C(C)(C)C4(O)C(O)CC13CC2(C)O (stereo unspecified) | inactive
CO[C@H]1C[C@H](O[C@H]2CC[C@]3(C=O)[C@H]4CC[C@]5(C)[C@@H](C6=CC(=O)OC6)CC[C@]5(O)[C@@H]4CC[C@]3(O)C2)O[C@H](C)[C@H]1O | active
CCN(Cc1ccc(Cl)nc1)C(=C[N+](=O)[O-])NC | inactive
O=C([O-])Cc1ccccc1.[Na+] | inactive
O=C1CC2OCC=C3CN4CCC56c7ccccc7N1C5C2C3CC46.O=S(=O)(O)O (stereo unspecified) | inactive
Cc1nc(-c2ccc(-c3ccc(C(=O)N4CCc5cc6c(cc54)C4(CCN(C)CC4)CO6)cc3)c(C)c2)no1 | active
O=c1cccc2n1C[C@H]1CNC[C@H]2C1 | inactive
Cc1cc(OC(=O)N(C)C)cc(=O)n1C | inactive
COC(=O)[C@]1(Cc2ccccc2CN=[N+]=[N-])N=C(c2ccc(OCCCO)cc2)O[C@@H]1c1ccccc1N=[N+]=[N-] | inactive
CO[C@H]1[C@H]2CC[C@@H]1NC2 | inactive
CC(=O)NN1Cc2ccccc2C1=N | inactive
